Screening data (PubChem BioAssay)
Most compounds without a hit are left out; they make up all but 3% or so of the library.
TRb-SRC2 inh – qHTS for Inhibitors of the Interaction of Thyroid Hormone Receptor and Steroid Receptor Coregulator 2 | TRbeta-SRC2 peptide binding, fluorescence polarization; receptor liganded with 1 µM T3 | Potency, µM (series often up to 106 µM), for inactives: top-dose activity change, negative = inhibition, most hits filed as inhibitors | hit rate 0.065% among 280,000 | Thyroid hormone receptor beta (Homo sapiens), P10828;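 also: plate controls were bound peptide for no effect and peptide without receptor for full effect; nearly all actives have a fitted effect of over 50% in size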
Target sequence (P10828 whole entry, looked up): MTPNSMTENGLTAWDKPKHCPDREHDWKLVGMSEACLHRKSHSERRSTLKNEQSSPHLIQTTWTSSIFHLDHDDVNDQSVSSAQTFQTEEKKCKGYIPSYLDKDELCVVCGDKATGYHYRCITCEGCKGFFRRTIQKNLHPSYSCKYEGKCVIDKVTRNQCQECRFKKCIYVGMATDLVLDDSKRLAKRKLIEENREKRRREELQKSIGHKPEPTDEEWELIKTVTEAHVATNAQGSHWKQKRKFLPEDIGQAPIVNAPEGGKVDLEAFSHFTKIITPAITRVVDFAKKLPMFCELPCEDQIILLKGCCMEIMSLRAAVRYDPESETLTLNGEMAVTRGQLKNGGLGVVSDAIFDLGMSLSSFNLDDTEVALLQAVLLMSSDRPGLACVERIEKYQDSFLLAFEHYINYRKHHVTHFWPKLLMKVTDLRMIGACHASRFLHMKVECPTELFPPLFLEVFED
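Fluorescence polarization of 20 nM Texas Red SRC2 peptide with 0.6 uM human TRb ligand-binding domain, in Tris buffer with 1uM T3 and 5% DMSO. Incubated 5 hr ambient; normalized to unbound and bound controls.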
TR SRC2 fluor cs – Total Fluorescence Counterscreen for Inhibitors of the Interaction of Thyroid Hormone Receptor and Steroid Receptor Coregulator 2. TRb/SRC2 Texas Red total fluorescence interference. Potency, µM (series often up to 106 µM), for the others: at the top dose fluorescence change, negative = quenching. hit rate 0.29% among 280,000; active = well fitted curve in either direction with a large enough effect; inconclusive = small, poorly fitted or top-dose-only effect
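Human TRb ligand-binding domain at 0.6 uM with 20 nM Texas Red SRC2 peptide in Tris buffer containing 1 uM T3 and 5% DMSO, incubated with compound 5 h at ambient temperature. Total fluorescence (555/632 nm) calculated as parallel + 2 × perpendicular.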
Tau fibril FP – qHTS for Inhibitors of Tau Fibril Formation, Fluorescence Polarization; Potency, µM (top dose mostly 57.7 µM), without a hit: top-dose activity, negative = inhibition, hits mostly inhibitors; AID 1468, 2008; hit rate 0.39% among 280,000; K18 P301L tau heparin fibrillization, Alexa594 FP, 6 h; also: nearly all actives have a fitted effect of over 55% in size
Target sequence (P10636 561-689 P618L limits assumed): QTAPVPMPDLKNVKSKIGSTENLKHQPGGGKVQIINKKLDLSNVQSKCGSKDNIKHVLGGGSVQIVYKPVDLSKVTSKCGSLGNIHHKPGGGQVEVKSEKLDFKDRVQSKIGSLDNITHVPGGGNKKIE
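Human K18 P301L fragment (15 uM unlabeled plus 0.24 uM Alexa 594-labeled) in 100 mM sodium acetate pH 7 with compound, aggregation induced by 20 uM heparin for 6 hr at 37 C. ThT (30 uM) added for 1 hr, then Alexa 594 FP read.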
Tau fibril ThT – qHTS for Inhibitors of Tau Fibril Formation, Thioflavin T Binding. hit rate 2.1% among 270,000. AID 1460, 2008. Potency, µM (doses to about 57.4 µM), inactives show at the highest dose activity, negative = inhibition, most hits filed as inhibitors. Microtubule-associated protein tau (Homo sapiens), P10636. recombinant tau K18 P301L, heparin-induced fibrillization, ThT fluorescence; also: nearly all actives have a fitted effect of over 55% in size
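Heparin-induced fibrillization of the P301L-mutant K18 repeat-domain fragment of human tau was followed by ThT binding in quantitative high-throughput format.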
Tau fluor counter – Counterscreen qHTS for Inhibitors of Tau Fibril Formation, Fluorescence Polarization. hit rate 0.93% among 280,000. Potency, µM (titrated, usually from 57.7 µM), without a hit: top-dose activity change, negative = decrease. tau K18 P301L Alexa594 fluorescence, heparin fibrillization. AID 1463, 2008; also: nearly all actives have a fitted effect of over 55% in size
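Human tau K18 P301L (15 uM unlabeled, 0.24 uM Alexa 594-labeled) in 100 mM sodium acetate pH 7 with 20 uM heparin, 6 hr at 37 C. ThT 30 uM added, 1 hr ambient; Alexa 594 FP and total fluorescence read at 555/632 nm.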
Numbers without * were called inactive; ? = inconclusive; nt = no result shown; [ ] = dose if it differs, or a comment. Unless noted, calls follow the shape of the dose curve; as a rule, active = well fitted curve in the direction sought with a large enough effect; inconclusive = small, poorly fitted or top-dose-only effect, or another doubt; inactive = no such curve, though single readings can be large; an effect the other way counts as inactive or inconclusive. Unless noted, % is scaled to controls: 0 for no effect and ±100 for the full control effect; potency is read from the fitted curve at half-maximal effect.

SMILES	TRb-SRC2 inh	TR SRC2 fluor cs	Tau fibril FP	Tau fibril ThT	Tau fluor counter
Cc1ccc(N=Nc2c(O)ccc3ccccc23)c([N+](=O)[O-])c1	-5.7%[201 µM]	2.5%[201 µM]	nt	nt	nt
Cc1cc(Cl)ccc1NC(=O)c1cc2ccccn2n1	6.9%	-0.4%	1.5%	?	-15.0%
Cc1cccc(N2CCN(S(=O)(=O)c3ccc4c(c3)CC(=O)N4C)CC2)c1C	-7.0%	22.4µM*[quencher]	3.7%	-0.6%	5.2%
Cc1ccc2onc(CC(=O)N3CCN(c4cc(Cl)ccc4C)CC3)c2c1	-27.4%	?	?	-16.3%	-7.0%
Nc1c2c(nc3ccc(Br)cc13)N(c1ccccc1)CC2	5.0%	0.9%	18.6%	?	14.1µM*[quencher]
O=C(Oc1cccc2c(O)cccc12)c1ccccc1	0.8%	0.0%	10.9%	?	12.6µM*[quencher]
O=c1[nH]c(SCc2c(F)cccc2Cl)nc2c1CCC2	5.6%	-3.9%	1.4%	-1.7%	2.5%
COc1cc(/C=C2/C(C)=C(C#N)c3nc(N)c(C#N)c(C)c32)ccc1OCC(=O)O	-0.9%	26.8%	?	14.1µM*	?
C1CCC[C@H]2CCCN3CC[C@H](CCCCCC[C@@H]4CCCN5CC[C@H](CC1)OC45)OC23	3.6%	-0.1%	-6.9%	-1.3%	2.0%
CC/C=C\C[C@H]1C(=O)CC[C@@H]1CC(=O)O	8.2%	-1.9%	-9.7%	-5.4%	-2.8%
Cc1ccc(C=C2C(=O)c3ccccc3C2=O)s1	?	44.7µM*[fluorescent]	11.9%	14.1µM*	1.5%
COc1cc2c(C#N)c(N3CCN(c4ccccc4OC)CC3)nc(N)c2c(N)n1	?	-10.0%	-10.3%	17.8µM*	12.6µM*[quencher]
O=C1c2ccccc2-c2onc3ccc(N4CCCC4)c1c23	39.8µM*	44.7µM*[fluorescent]	28.2µM*	8.91µM*	10µM*[quencher]
Cc1[nH][nH]c(=O)c1C(c1ccc(-c2ccccc2C(=O)O)o1)c1c(C)[nH][nH]c1=O	?	-2.3%	?	11.2µM*	-7.9%
CC(=O)CC(=O)Nc1ccccc1	5.1%[201 µM]	-5.1%[201 µM]	nt	nt	nt
O=C(C1CCC(Cn2c(=O)c3sccc3n(Cc3ccc(F)cc3)c2=O)CC1)N1CCOCC1 (stereo unspecified)	2.5%	0.4%	-3.4%	8.6%	0.6%
O=C(/C=C1\C(=O)Nc2ccccc21)/C=C1\C(=O)Nc2ccccc21	5.8%	0.3%	?	28.2µM*	-24.5%
N#C/C(=C/c1ccc(N2CCOCC2)o1)C(=O)NC1CCCCC1	4.5%	4.8%	3.2%	?	-25.9%
C=C(C)COc1ccc(-c2n[nH]c(C)c2-c2ccc(Br)cc2)c(O)c1	-3.7%	2.4%	?	5.7%	-6.5%
OCCN(CCO)c1ccc(C(c2ccccc2Cl)c2ccc(N(CCO)CCO)cc2Cl)c(Cl)c1	2.0%	-4.0%	17.4%	?	11.2µM*[quencher]
CCN1CCN(c2cc(C)c3cc(NC(=O)c4cncc(Br)c4)ccc3n2)CC1	-6.5%	-11.7%	?	?	?
CCCCC(CC)COC(C)=O (stereo unspecified)	6.3%[201 µM]	-2.1%[201 µM]	nt	nt	nt
CN(C)/C=C1/Sc2ccccc2C1=O	3.2%	3.3%	2.0%	?	-5.5%
CCOc1ccc2c(c1)-c1c(ssc1=S)C(C)(C)N2	-4.5%	-0.2%	-2.0%	12.6µM*	12.6µM*[quencher]
CC(C)(C)c1ccc(/C=C/C(=O)Nc2ccc3c(c2)OCCO3)cc1	6.4%	-4.0%	?	?	10µM*[quencher]
SMILES	TRb-SRC2 inh	TR SRC2 fluor cs	Tau fibril FP	Tau fibril ThT	Tau fluor counter
CC1=CC(c2ccc(Cl)cc2)n2nc(NS(=O)(=O)c3ccc(C)cc3)nc2N1 (stereo unspecified)	-3.3%	-0.2%	-0.6%	?	-12.3%
C[C@@H]1C[C@@H]2OC(=O)[C@]3(C)[C@H]2[C@@H](OC3(C)O)[C@]2(C)C(=O)C=C[C@H]12 (stereo partly specified)	3.2%	-0.9%	-9.6%	-16.4%	17.3%
COc1ccccc1CNc1ccc(N2CCCCC2)cc1	8.2%	4.0%	?	22.4µM*	?
Cc1cc(C)cc(Nc2cc(C(=O)NC3CCC(C)CC3)c3ccccc3n2)c1 (stereo unspecified)	-13.1%	0.7%	7.5%	-0.5%	-15.6%
COc1ccc(Nc2nc3ccccc3c(=O)s2)c(OC)c1	-3.5%	1.1%	6.6%	-0.6%	-0.6%
CCCCCCCCCCCCCCCCCC(=O)OCC(C)O (stereo unspecified)	9.4%	-6.2%	?	14.1µM*	?
CCCC(=O)C1=C(c2ccc(C)cc2)N(C(=O)CCC)n2cnnc2S1	4.3%	0.9%	-14.2%	15.8µM*	?
COc1ccc(/C=C/c2nc(N)nc(-c3ccccc3O)n2)cc1OC	11.2%	-4.3%	20µM*	?	?
COC(=O)c1c(-c2cccs2)csc1NC(=O)c1ccc(OC)c(OC)c1	-3.1%	0.6%	?	?	-20.0%
N[C@@H](C(=O)O)[C@@H](CC(=O)O)c1ccc(Cl)cc1	3.4%	-0.5%	5.7%	1.6%	-6.1%
Oc1c(C=C2N=c3ccccc3=N2)sc(=S)n1-c1ccc(F)cc1	-7.3%	?	1.9%	?	?
COc1ccc(-c2noc(-c3ccc(NCc4ccc(C)cc4)c([N+](=O)[O-])c3)n2)cc1OC	-3.7%	-1.2%	?	-4.0%	-21.7%
Cc1ccc(S(=O)(=O)N(C(=O)c2ccncc2)c2ccc(OC(=O)c3ccncc3)c3ccccc23)cc1	6.4%	0.3%	?	25.1µM*	?
Fc1ccc(CNc2cc(-c3ccccc3)nc3nncn23)cc1	-2.0%	-0.7%	0.8%	2.0%	-6.2%
COC(=O)c1ccc(/C=C/c2ccc3cccc(OC)c3n2)cc1	-5.9%	-2.9%	-1.6%	?	-9.5%
CCCOC(=O)c1ccc(Oc2cn[nH]c2-c2ccc(OC)cc2O)cc1	7.7%	0.3%	?	?	11.2µM*[quencher]
Cc1ccccc1NS(=O)(=O)c1ccc2[nH]cc(C(=O)NC3CCCCC3)c(=O)c2c1	0.5%	2.2%	28.2µM*	8.2%	?
O=C(Nc1cccc(S(=O)(=O)N2CCCCC2)c1)Nc1ccc(Cl)cc1Cl	4.6%	-2.5%	14.1µM*	13.9%	?
